In PubChem BioAssay (NCI):
About 83,000 compounds went through this panel and 20% of them were active in at least one assay; those are over-represented in the sample as a whole.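 Single-dose data. Exposure time 48 hours. Values below 10 considered active.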 Calls of active or inactive are those of the source.

What was measured:
Assay in all cases: NCI-60 one-dose screen, 48 h (100 = growth as untreated, 0 = no growth, -100 = all killed)
Settings in all cases: 10 µM unless noted
[1] = tested on: NCI-H23 lung
[2] = tested on: NCI-H226 lung
[3] = tested on: NCI-H322M lung
[4] = tested on: HOP-62 NSCLC
[5] = tested on: NCI-H460 lung
[6] = tested on: HOP-92 NSCLC
[7] = tested on: NCI-H522 lung
[8] = tested on: A549/ATCC NSCLC
[9] = tested on: 786-0 renal
[10] = tested on: COLO 205 colon
[11] = tested on: DU-145 prostate
[12] = tested on: K-562 leukemia
[13] = tested on: MALME-3M melanoma
[14] = tested on: MDA-MB-231 breast
[15] = tested on: RXF 393 renal
[16] = tested on: SF-268 CNS
[17] = tested on: SF-295 CNS
[18] = tested on: SF-539 CNS
[19] = tested on: UACC-257 melanoma
[20] = tested on: M14 melanoma

Measured: growth

C[C@H]1[C@@H]2[C@H]3CC[C@@H]4[C@@]5(C)Cc6c([nH]c7ccccc67)C(C)(C)[C@@H]5CC[C@@]4(C)[C@]3(C)CC[C@]23CO[C@]1(C)[C@@H](C(=O)/C=C/c1ccccn1)C3
inactive: [1] 91.7% | [2] 101% | [3] 112% | [4] 109% | [5] 98.3% | [6] 67.2% | [7] 92.1% | [8] 89.4% | [9] 106% | [10] 102% | [11] 102% | [12] 72.5% | [13] 106% | [14] 85% | [15] 89.3% | [16] 88.8% | [17] 99.4% | [18] 84.9% | [19] 103% | [20] 93.6%

O=C1/C(=C\c2ccc(Br)o2)SC(=S)N1CCc1ccc(O)cc1
inactive: [1] 49.7% | [2] 97.3% | [3] 88.3% | [4] 83.5% | [5] 107% | [6] 55.3% | [7] 37.8% | [8] 100% | [9] 78.7% | [10] 97.8% | [11] 43% | [12] 65.6% | [13] 69% | [14] 53.2% | [15] 51.9% | [16] 96% | [17] 94.9% | [18] 52.3% | [19] 77.2% | [20] 73.7%

CC(C)(C)c1ccc(OCCCCCCCN2CCNCC2)cc1
inactive: [1] 51.9% | [2] 70.3% | [3] 53.6% | [4] 54% | [6] 33.3% | [7] 72.9% | [8] 44.9% | [9] 23.9% | [11] 45.6% | [14] 19.3% | [15] 28.2% | [16] 59.5% | [17] 17.3% | [18] 67.3% | [19] 48.2% | [20] 45.2%
active: [5] -14.9% | [10] -60.9% | [12] 0.406% | [13] -50.4%

CC(=O)OC(C)COc1ccc(-c2ccccc2)cc1 (stereo not given)
inactive: [1] 107% | [2] 106% | [3] 121% | [4] 102% | [5] 105% | [6] 89.9% | [7] 84.4% | [8] 54.9% | [9] 93.4% | [10] 104% | [11] 101% | [12] 97.9% | [13] 118% | [14] 103% | [15] 104% | [16] 96.1% | [17] 97.5% | [18] 101% | [19] 74.3% | [20] 92.1%

CC(=O)N1N=C(c2ccc(C)cc2)CC1c1ccc(Oc2ccc(Br)cc2)cc1 (stereo not given)
inactive: [1] 83.1% | [2] 90.1% | [3] 73.9% | [4] 83.6% | [5] 98.4% | [6] 89.4% | [7] 83.2% | [8] 81.5% | [9] 80% | [10] 97.7% | [11] 91.4% | [12] 75.3% | [13] 87.6% | [14] 85.7% | [15] 92.8% | [16] 79.5% | [17] 94.4% | [18] 94.7% | [19] 96% | [20] 88.3%

COc1ccc(C(=O)c2ccc(C)cc2)c(OC)c1OC
inactive: [1] 82.9% | [2] 90.1% | [3] 111% | [4] 78.5% | [5] 87.1% | [6] 85.6% | [7] 81.8% | [8] 78.3% | [9] 107% | [10] 70.8% | [11] 89.8% | [12] 40% | [13] 92.5% | [14] 75.9% | [15] 86.1% | [16] 85.9% | [17] 74.5% | [18] 77% | [19] 82.9% | [20] 61.3%

O=c1[nH]c2c3ccncc3cc(-c3cccc(Cl)c3)c2c2cnccc12
inactive: [1] 50.8% | [2] 29.6% | [3] 56.2% | [7] 53.7% | [8] 27.4% | [9] 17.4% | [10] 25.4% | [11] 39.5% | [12] 75% | [13] 69.1% | [14] 35.1% | [16] 53.9% | [17] 31.4% | [19] 49.5% | [20] 55.2%
active: [4] 0.205% | [5] 5.33% | [6] 5.61% | [15] -16.5% | [18] 2.59%
